From PubChem BioAssay (EPA / NIEHS)
Values joined by “and” are separate entries in the source; they are usually repeats but may differ in a detail not shown here. Equal entries are not always repeated. Some compounds were tested as several samples or in several runs, with calls that do not always agree. Active and inactive are the calls of the source. How the source made its calls: active means hit-call score of the fitted dose curve at least 0.9, where 1 is the maximum; inactive means score below 0.9.

Test: BSK_3C_SRB: Viability Assessment in the BioMAP Diversity Plus: 3C Assay (AID 2283023);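 further: fitted both ways against DMSO so a hit may be signal rise or drop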
Conditions: primary human endothelial cells (HUVEC)
Protocol: BSK_3C is a cell-based, multiplexed-readout assay that uses umbilical vein endothelium, a human vascular primary cell, with measurements taken at 24 hours after chemical dosing in a 96-well plate.BSK_3C_SRB is an assay component measured in the BSK_3C assay. It measures 0.1% sulforhodamine related to cell death using Sulforhodamine staining technology.Data from the assay component BSK_3C_SRB was analyzed into 1 assay endpoint. This assay endpoint, BSK_3C_SRB, was analyzed with bidirectional fitting relative to DMSO as the negative control and baseline of activity. Using a type of viability reporter, gain or loss-of-signal activity can be used to understand changes in the signaling. Furthermore, this assay endpoint can be referred to as a primary readout, because this assay has produced multiple assay endpoints where this one serves a signaling function. To generalize the intended target to other relatable targets, this assay endpoint is annotated to the cell morphology intended target family, where the subfamily is cell conformation.
The levels of cell surface (or secreted, indicated by the prefix "s") biomarker endpoints were measured by ELISA. Overt cytotoxicity to cells in confluent adherent cultures (all systems other than the BT system) was assessed by measuring total protein levels using sulforhodamine B (SRB) staining in parallel cultures at the time of biomarker measurements, indicated as SRB endpoints. For proliferation assays for adherent cell types, individual cell types are cultured at sub-confluence and relative cell numbers quantified by SRB staining at time points optimized for each system (48 h: 3C and CASM3C systems; 72 h: BT and HDF3CGF systems; 96 h: SAg system). SRB was performed by staining cells with 0.1% SRB after fixation with 10% TCA and reading wells at 560 nm.Viability and proliferation of PBMC (T cells) was quantified by Alamar Blue reduction for the SAg and BT systems. For PBMC viability (referred to as PBMC Cytotoxicity within the assay endpoint names), cells were plated (75,000/well in a 96-well plate) and then chemical samples added for 1 h before addition of activators, SEB and TSST-1 (20 ng/mL final concentration each). Cells were incubated for 90 h. Then, Alamar Blue (20 uL/well) (Invitrogen, Cat DAL1100) was added for 6 h, and the plates were read with a fluorescence microplate reader at 546/580 nm (excitation/emission). For PBMC proliferation, cells were plated and activated as above but incubated for only 16 h prior to addition of Alamar Blue. Plates were read after 6 h.

Structure (SMILES) | outcome | AC50
CN(C(=O)C(F)(F)C(F)(F)C(F)(F)F)[Si](C)(C)C | inactive | –
C=CC(=O)OCC(F)(F)C(F)(F)C(F)(F)C(F)(F)C(F)(F)C(F)(F)C(F)(F)C(F)F | inactive | –
Cc1cc(C)c(O)c(C(C)(C)C)c1 | – | 30.1 µM (active)
O=S(=O)(O)CCC(F)(F)C(F)(F)C(F)(F)C(F)(F)C(F)(F)C(F)(F)C(F)(F)C(F)(F)F | inactive | 25.6 µM (active)
O=C1C=CC(=O)N1c1ccc(Cc2ccc(N3C(=O)C=CC3=O)cc2)cc1 | – | 11.5 µM (active)
C=CC(=O)OCC(F)(F)C(F)(F)C(F)(F)COC(=O)C=C | – | 41.1 µM (active) and 40.3 µM (active)
OCCCC(F)(F)C(F)(F)C(F)(F)C(F)(F)C(F)(F)C(F)(F)C(F)(F)C(F)(F)F | – | 10.5 µM (active) and 28.4 µM (active)
OCC(F)(F)C(F)(F)C(F)(F)C(F)(F)C(F)(F)C(F)(F)C(F)(F)C(F)(F)CO | inactive | 24.6 µM (active)
C=CC(=O)OCCC(F)(F)C(F)(F)C(F)(F)C(F)(F)F | inactive | –
CCN(CCO)S(=O)(=O)C(F)(F)C(F)(F)C(F)(F)C(F)(F)C(F)(F)C(F)(F)C(F)(F)C(F)(F)F | – | 27.6 µM (active) and 17.8 µM (active)
Cc1cc(O)c(C(C)(C)C)cc1C(C)(C)C | – | 3.99 µM (active)
CCOC(C=C(C)CCC=C(C)C)OCC | – | 31.2 µM (active)
O=C(Cl)C(F)(F)C(F)(F)C(F)(F)C(F)(F)C(F)(F)C(F)(F)C(F)(F)F | inactive | –
O=C1c2c(O)ccc(Nc3ccc(CCO)cc3)c2C(=O)c2c([N+](=O)[O-])ccc(O)c21 | inactive | –
O=S(=O)(OCC(F)(F)F)C(F)(F)C(F)(F)C(F)(F)C(F)(F)F | inactive | –
Cc1ccc(S(=O)(=O)C(I)I)cc1 | – | 5.27 µM (active)
NC(=O)C(F)(F)C(F)(F)C(F)(F)C(F)(F)C(N)=O | inactive | –
CC(C)CCCC(C)CCO (stereo not given) | – | 33.8 µM (active)
O=C(O)C(F)(F)C(F)(F)C(F)(F)C(F)(F)C(F)(F)C(F)(F)C(F)F | inactive | –

Structure (SMILES) | outcome | AC50
O=C=Nc1cccc2c(N=C=O)cccc12 | inactive | –
NC(=O)C(F)(F)C(F)(F)C(F)(F)C(F)F | inactive | –
CNS(=O)(=O)C(F)(F)C(F)(F)C(F)(F)C(F)(F)C(F)(F)C(F)(F)C(F)(F)C(F)(F)F | inactive | –
CCN(CC)c1ccc(C=O)c(O)c1 | inactive | –
FC(F)(F)C(F)(F)C(F)(F)C(F)(F)C(F)(F)C(F)(F)C(F)(F)CCI | inactive | –
O=C(O)C(F)(F)OC(F)(F)C(F)(F)OC(F)(F)C(F)(F)OC(F)(F)F | inactive | –
C[Si](Cl)(Cl)CCC(F)(F)C(F)(F)C(F)(F)C(F)(F)C(F)(F)C(F)(F)F | inactive | –
NC(=O)C(F)(F)C(F)(F)C(F)(F)F | inactive | –
CCN(CC)c1ccc2c(c1)Oc1cc(N(CC)CC)ccc1C21OC(=O)c2ccccc21 | – | 5.74 µM (active)
NC(O)(C(F)(F)F)C(F)(F)F | inactive | –
Brc1nc2ccccc2s1 | inactive | –
OCC(O)CC(F)(F)C(F)(F)C(F)(F)C(F)(F)F (stereo not given) | inactive | –
FC(F)(F)C(F)(F)C(F)(F)CC1CO1 (stereo not given) | inactive | –
CCN(CC)c1ccc(C=O)cc1 | inactive | –
Nc1cc([N+](=O)[O-])cc(Cl)c1O | inactive | –
O=S(=O)(O)CCC(F)(F)C(F)(F)C(F)(F)C(F)(F)F | inactive | –
CCN=C1C=CC(=C(c2ccc(N(CC)CC)cc2)c2ccc(N(CC)CC)cc2)c2ccccc21 | – | 1.6 µM (active) and 1.67 µM (active)
O=S(=O)(Cl)C(F)(F)C(F)(F)C(F)(F)C(F)(F)C(F)(F)C(F)(F)C(F)(F)C(F)(F)F | – | 49.3 µM (active) and 55.6 µM (active)
O=C(O)C(F)(F)C(F)(F)C(F)(F)C(=O)O | inactive | –
